Our source for the growth inhibition values is PubChem BioAssay (NCI).

Experiment [1] in a line: NCI Yeast Anticancer Drug Screen. Data for the rad50 strain (AID 155).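 Further: 0% = growth of vehicle-only cultures of the same strain.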 The note with it: S. cerevisiae rad50 strain growth inhibition; at 50.0 µM; hits give high values. The procedure, abridged:
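Vehicle-treated cultures provide the reference for the growth inhibition reported for compound-exposed, repair-deficient yeast.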

The nature of experiment [2]: NCI Yeast Anticancer Drug Screen. Data for the mec2-1 strain (AID 157). As to conditions: S. cerevisiae mec2-1 strain, at 50.0 µM, hits give high values. In outline:
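Mutant yeast (mec2-1) grown with compound; growth inhibition relative to vehicle control reported.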

Experiment [3] can be described thus: NCI Yeast Anticancer Drug Screen. Data for the sgs1 mgt1 strain (AID 161).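 Further: 0% = growth of cultures given vehicle only.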 As to conditions: S. cerevisiae sgs1 mgt1 strain, at 50.0 µM, hits give high values. In outline: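 Compounds are added to genetically altered yeast, and growth is compared with cultures given vehicle alone to give percent inhibition.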
The nature of experiment [4]: NCI Yeast Anticancer Drug Screen. Data for the cln2 rad14 strain (AID 165).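 Further: 0% = growth equal to vehicle treated cultures.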 As to conditions: S. cerevisiae cln2 rad14 strain, at 50.0 µM, hits give high values. In outline: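 Readout is yeast growth inhibition versus vehicle-treated controls, using a strain with cln2 and rad14 alterations exposed to compound.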
Experiment [5] can be described thus: NCI Yeast Anticancer Drug Screen. Data for the bub3 strain (AID 167). The note with it: S. cerevisiae bub3 mutant strain, at 50.0 µM, hits give high values. In outline: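 Mutant yeast screening strain plus compound; vehicle-treated cultures serve as the 0% inhibition reference.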
A short description of experiment [6]: NCI Yeast Anticancer Drug Screen. Data for the mlh1 rad18 strain (AID 175). As to conditions: S. cerevisiae mlh1 rad18 strain growth inhibition; at 50.0 µM; hits give high values. In outline: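 Genetically defined yeast (DNA repair-deficient) exposed to compounds; growth inhibition determined relative to vehicle.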

This is part of a sample that, as a whole, favours compounds with a hit. Of some 79,000 tested, about 15% had one in any assay. A number with no mark means an inactive call. The source made the active and inactive calls. No stated cut-off is given here; in the data, active means growth inhibition above about 70%; inactive means the rest.

In the case of `OC(COc1cccc(C(F)(F)F)c1)CN1CCN(c2ccccc2)CC1` (centres undefined), the growth inhibition in experiment [1] was 83.7% (active); in experiment [2], 83% (active); in experiment [3], 93.5% (active); in experiment [4] it was 86.7% (active); in experiment [5], 75.4% (active); in experiment [6], 87.3% (active).
`CC(=O)c1ccc[cH-]1.[Fe+2].c1cc[cH-]c1`: the growth inhibition was 13.5% in experiment [1]; 9.75% in experiment [2]; 12.9% in experiment [3]; 4.25% in experiment [4]; 23.2% in experiment [5]; 11.3% in experiment [6].
As for `COc1c2c(cc3c1[C@@H]1Oc4c(ccc(O)c4CC=C(C)C)[C@@H]1CO3)OC(C)(C)C=C2`, the growth inhibition in experiment [1] was 45.5%; in experiment [2], 52.7%; in experiment [3] it was 36.9%; in experiment [4], 55.2%; in experiment [5], 44.5%; in experiment [6], 41.4%.
As to `N#Cc1nc(C2=C(Cl)c3ccccc3OC2)[nH]c1C#N`, the growth inhibition is 40% in experiment [1]; 42.9% in experiment [2]; 46.5% in experiment [3]; 56.5% in experiment [4]; 50.6% in experiment [5]; 31.8% in experiment [6].
For the compound `C#CCOc1c(C(=O)OCC)c(=O)n(C)c2ccccc12`, the growth inhibition in experiment [1] was -10%; in experiment [2] it was -17.1%; in experiment [3], 12.8%; in experiment [4], 9.4%; in experiment [5] it was 3.55%; in experiment [6], 1.7%.
On to `COc1cc(C2c3cc4c(cc3OC(NCCc3ccccc3)C2C)OCO4)cc(OC)c1OC` (centres undefined), for which the growth inhibition in experiment [1] is -15.8%; in experiment [2] it was -41.4%; in experiment [3], -0.3%; in experiment [4], -25.4%; in experiment [5], 0.6%; in experiment [6], 11.4%.
Consider `CN(C)CC1CCCC(CN(C)C)C1=NOC(=O)c1ccccc1` (centres undefined), for which the growth inhibition in experiment [1] was -8.15%; in experiment [2] it was -33.8%; in experiment [3] it was -2.3%; in experiment [4], -21.4%; in experiment [5], 8.05%; in experiment [6], -27.8%.
Take `CC1CN(C(c2ccccc2)c2ccccc2)CCN1CCO` (centres undefined): the growth inhibition is -3.75% in experiment [1]; 20.6% in experiment [2]; 12.3% in experiment [3]; -65.2% in experiment [4]; 4.85% in experiment [5]; 25.4% in experiment [6].
For the compound `CCC(=O)OCCN(C(=O)CC)c1ccccc1`, the growth inhibition in experiment [1] is 35.6%; in experiment [2], 5.75%; in experiment [3] it was 22.2%; in experiment [4], -2.5%; in experiment [5], -0.05%; in experiment [6], 31.4%.
Consider `C(=N/OCc1ccccc1)/c1ccncc1`, for which the growth inhibition in experiment [1] is 45%; in experiment [2], 27.6%; in experiment [3] it was 45.7%; in experiment [4] it was 30.2%; in experiment [5], 47.4%; in experiment [6], 46.9%.
As to `COC1=CC(=C(\C#N)c2ccccc2)/C=CC/1=N/O`, the growth inhibition in experiment [1] was 40.2%; in experiment [2], 39%; in experiment [3], 46.6%; in experiment [4], -2%; in experiment [5], 64.5%; in experiment [6] it was 46.8%.
Take `Cc1cccc(C)c1NC(=O)N1CCN(C)CC1`: the growth inhibition was 1.9% in experiment [1]; 14.3% in experiment [2]; -3.3% in experiment [3]; -75.8% in experiment [4]; -9.45% in experiment [5]; -18.6% in experiment [6].
Take `O=C(OCC(OC(=O)c1ccccc1)C(OC(=O)c1ccccc1)C(OC(=O)c1ccccc1)C(COC(=O)c1ccccc1)OC(=O)c1ccccc1)c1ccccc1` (centres undefined): the growth inhibition was 22.1% in experiment [1]; 10% in experiment [2]; 10.7% in experiment [3]; 5.55% in experiment [4]; -5.45% in experiment [5]; 7.65% in experiment [6].
Take `Cc1ccc2nc(-c3cccc([N+](=O)[O-])c3)c(N=O)n2c1`: the growth inhibition is -0.7% in experiment [1]; 4.35% in experiment [2]; 1.05% in experiment [3]; -14.9% in experiment [4]; 2.1% in experiment [5]; 21.2% in experiment [6].
On to `Nc1cc2c(cc1Br)-c1cc(Cl)c(Cl)cc1C2=O`, for which the growth inhibition is -5.75% in experiment [1]; -13.8% in experiment [2]; -7.15% in experiment [3]; -23.1% in experiment [4]; -2.1% in experiment [5]; -11.5% in experiment [6].
In the case of `CCOC(=O)C/C(C)=N\NS(=O)(=O)c1ccc([N+](=O)[O-])cc1`, the growth inhibition was 3.05% in experiment [1]; -16.5% in experiment [2]; 8.85% in experiment [3]; -30.1% in experiment [4]; 8% in experiment [5]; 2.45% in experiment [6].
Regarding `CN(C)c1ccccc1N(C)C`, the growth inhibition in experiment [1] is 5.5%; in experiment [2] it was -15.4%; in experiment [3], -14.9%; in experiment [4], -8.2%; in experiment [5], -1.35%; in experiment [6], -13%.
As for `COc1ccc(CSc2n[nH]c(=O)[nH]c2=S)cc1`, the growth inhibition in experiment [1] was 14.8%; in experiment [2] it was -4.45%; in experiment [3] it was -10.4%; in experiment [4] it was -12.1%; in experiment [5], 4.7%; in experiment [6] it was 38.4%.
With `O=S(O)CCCCCSSCCCCSSCCCCCS(=O)O`, the growth inhibition in experiment [1] was 7.6%; in experiment [2], -0.15%; in experiment [3] it was 11.5%; in experiment [4], 10.3%; in experiment [5], 12.8%; in experiment [6], 27.4%.
On to `CCC[N+]1([O-])CCOCC1`, for which the growth inhibition was -8.2% in experiment [1]; -1.8% in experiment [2]; -5.55% in experiment [3]; 26.4% in experiment [4]; 14.3% in experiment [5]; -18.1% in experiment [6].
Turning to `S=c1[nH]c2ccccc2n1CCc1ccncc1`, the growth inhibition was -6.8% in experiment [1]; -15.1% in experiment [2]; 22.2% in experiment [3]; -1.5% in experiment [4]; 1.05% in experiment [5]; 3.5% in experiment [6].
Turning to `CCN(CC)C(=O)CNC(=O)C(c1ccccc1)c1ccccc1`, the growth inhibition in experiment [1] was 4.25%; in experiment [2] it was -6.2%; in experiment [3] it was 1.4%; in experiment [4], -9.7%; in experiment [5], 6.35%; in experiment [6], -8.05%.
Take `Nc1nc2c(ncn2-c2cccc(Cl)c2)c(=O)[nH]1`: the growth inhibition is -0.9% in experiment [1]; 16.5% in experiment [2]; 7.55% in experiment [3]; -7.5% in experiment [4]; 31.5% in experiment [5]; 13.8% in experiment [6].
For the compound `COC(=O)c1c[nH]c(C=O)c1C`, the growth inhibition was 15.8% in experiment [1]; -0.7% in experiment [2]; -6.95% in experiment [3]; -67.8% in experiment [4]; 8.3% in experiment [5]; 8.8% in experiment [6].
On to `Cc1cc2c(C)[nH]nc2c(C(=O)O)c1C`, for which the growth inhibition is 6.85% in experiment [1]; -5.15% in experiment [2]; 6.35% in experiment [3]; 11.1% in experiment [4]; 3.2% in experiment [5]; 19.4% in experiment [6].
For the compound `O=c1ccn(C2OC(C(O)CO)C(O)C2O)c(=O)[nH]1` (centres undefined), the growth inhibition in experiment [1] is -4.95%; in experiment [2] it was -2.55%; in experiment [3], 5.45%; in experiment [4], -60.8%; in experiment [5], -8.15%; in experiment [6], 9.25%.
Regarding `CCCCCCO/N=C\c1c2c(O)c3c(O)c(C)c4c(c3c1O)C(=O)C(C)(O/C=C\C(OC)C(C)C(OC(C)=O)C(C)C(O)C(C)C(O)C(C)/C=C\C=C(\C)C(=O)N2)O4` (centres undefined), the growth inhibition in experiment [1] was 25.2%; in experiment [2] it was 63.4%; in experiment [3], 36.6%; in experiment [4] it was 54%; in experiment [5], 26.2%; in experiment [6], 53.9%.
On to `O=C(O)C(Cc1cccs1)C(=O)OCCc1ccccc1` (centres undefined), for which the growth inhibition in experiment [1] was -4.95%; in experiment [2], -6.45%; in experiment [3] it was 1.05%; in experiment [4], -10.8%; in experiment [5], -13.7%; in experiment [6] it was 21.7%.
On to `OCC1CC(O)CN2CCc3c([nH]c4ccccc34)C2C1` (centres undefined), for which the growth inhibition in experiment [1] is 4.6%; in experiment [2] it was 3.25%; in experiment [3], 11.3%; in experiment [4] it was -5.2%; in experiment [5], 0.1%; in experiment [6], 2.8%.
For `O=C(O)COc1cccc([N+](=O)[O-])c1`, the growth inhibition is 3% in experiment [1]; -10.3% in experiment [2]; -9.9% in experiment [3]; -62.5% in experiment [4]; -5% in experiment [5]; -17.4% in experiment [6].
As to `Cc1nc2ccc(N)cc2oc1=O`, the growth inhibition was 6.55% in experiment [1]; 15.1% in experiment [2]; 15.2% in experiment [3]; -28.9% in experiment [4]; 0.8% in experiment [5]; 9.35% in experiment [6].
As to `Cc1ccc(C2=C(c3ccccc3)C(O)(c3ccccc3)C(c3ccccc3)=C2c2ccc(C)cc2)cc1`, the growth inhibition in experiment [1] is -1.6%; in experiment [2], -20.1%; in experiment [3], -31.5%; in experiment [4], 15.8%; in experiment [5] it was 14.1%; in experiment [6] it was -12.7%.
For the compound `Nc1c(Cl)ncnc1Nc1cccc(C(F)(F)F)c1`, the growth inhibition in experiment [1] is 9.9%; in experiment [2], 38.4%; in experiment [3], 53.1%; in experiment [4] it was 10.1%; in experiment [5], 41.6%; in experiment [6], 66.5%.
On to `OCc1c(CO)c(Br)c2ccccc2c1Br`, for which the growth inhibition was 11.8% in experiment [1]; 3.75% in experiment [2]; 35% in experiment [3]; -6.45% in experiment [4]; 4.9% in experiment [5]; -6.2% in experiment [6].
As for `CCCCNC(=S)C(=S)NCCCC`, the growth inhibition is 10.7% in experiment [1]; -0.3% in experiment [2]; 0.05% in experiment [3]; 26.9% in experiment [4]; 17.4% in experiment [5]; -11.2% in experiment [6].
With `Cc1ccnc(C2=C(O)c3ccccc3C2=O)c1`, the growth inhibition in experiment [1] is 20%; in experiment [2], 0.1%; in experiment [3] it was -9.75%; in experiment [4], 1.15%; in experiment [5], -2.8%; in experiment [6], 12.8%.
As to `O=Cc1c(Cl)c(Cl)c(Cl)c(Cl)c1Cl`, the growth inhibition in experiment [1] is -2.3%; in experiment [2], 6.3%; in experiment [3], 16.9%; in experiment [4] it was -39.6%; in experiment [5] it was 4.6%; in experiment [6], 51.1%.
With `CC1(CCC(=O)c2ccc3c(c2)OCO3)OCCO1`, the growth inhibition is 31.8% in experiment [1]; 8.95% in experiment [2]; 23.4% in experiment [3]; 14% in experiment [4]; 24.6% in experiment [5]; 26.9% in experiment [6].
In the case of `C=C1CC/C=C(\C)CCC2C1CC2(C)C` (centres undefined), the growth inhibition in experiment [1] is -5.1%; in experiment [2], -17.1%; in experiment [3] it was 1.9%; in experiment [4], 12.2%; in experiment [5] it was 21.1%; in experiment [6] it was 10.9%.
